Sampled rows, rich in hits. Any-hit rate of the full collection: about 21%.
Pf growth 96h – inhibits malaria parasite growth, 96 h; Potency, µM (titrated, usually from 28.7 µM), without a hit: top-dose activity change, negative = inhibition, usual class: inhibitors; 320,000 tested, 6.9% active; P. falciparum luciferase reporter growth, 96 h; AID 504834; further: potency means the concentration at half of the fitted maximal effect; on the % scale 0 is the no-effect control and ±100 the full control effect
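Two-generation exposure (96 h) targets delayed-death phenotype. Reporter parasites carrying integrated firefly luciferase, in red cells at 2% hematocrit and 0.05% parasitemia final, kept at 37 C, 5% CO2; luminescence loss indicates inhibition.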
Pf growth 48h – P. falciparum growth inhibition at 48 hours (one generation); P. falciparum luciferase growth in erythrocytes, 48 h; Potency, µM (titrated, usually from 28.7 µM), without a hit: at the highest dose activity change, negative = inhibition, usual class: inhibitors; 310,000 tested, 5.9% active; further: potency means the concentration at half of the fitted maximal effect; on the % scale 0 is the no-effect control and ±100 the full control effect
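Cell-based growth assay: transgenic P. falciparum expressing firefly luciferase, cultured in red cells within RPMI 1640 containing 0.5% w/v Albumax, 24 mM bicarbonate and gentamycin. A drop in luciferase activity indicates inhibition.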
Shiga toxin inh – blocks Shiga toxin action in Vero cells; Vero cells, Shiga toxin protein synthesis inhibition reporter; inhibition, % at 38.7 µM; 290,000 tested, 9.2% active; in the data active means inhibition mostly above about 28%, no sharp cut-off; inactive means mostly below about 43%; further: 0% is about no effect
Giardia FBPA inh – blocks Giardia fructose-bisphosphate aldolase activity; purified Giardia FBPA; 290,000 tested, 0.71% active; Potency, µM (doses to about 59.6 µM), for the others: top-dose activity, negative = inhibition, most hits filed as inhibitors; further: potency means the concentration at half of the fitted maximal effect; on the % scale 0 is the no-effect control and ±100 the full control effect; nearly all actives have a fitted effect of over 55% in size
Target sequence (A8B2U2 whole entry, looked up): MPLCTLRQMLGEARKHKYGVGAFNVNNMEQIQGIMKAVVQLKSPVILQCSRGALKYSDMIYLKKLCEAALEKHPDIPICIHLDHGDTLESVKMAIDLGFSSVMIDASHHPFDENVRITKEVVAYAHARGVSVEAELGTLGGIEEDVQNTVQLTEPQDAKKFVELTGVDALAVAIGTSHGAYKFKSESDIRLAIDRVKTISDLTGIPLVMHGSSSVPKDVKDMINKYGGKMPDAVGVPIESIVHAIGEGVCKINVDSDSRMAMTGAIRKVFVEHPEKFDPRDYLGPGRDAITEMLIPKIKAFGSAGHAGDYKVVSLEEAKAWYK
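Giardia FBPA (40 nM reagent) was preincubated 10 min at RT with compound (up to 57.5 uM final), then substrate plus GAPDH/TPI/NAD/arsenate coupling system with diaphorase/resazurin was added; resorufin fluorescence (525/598 nm) was read after 20 min.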
CHX counter – affects cycloheximide protein synthesis inhibition readout, counter-screen. AID 2314. 300,000 tested, 12% active. max response, %. cell reporter, cycloheximide protein synthesis inhibition counterscreen; in the data active means max response mostly above about 13%, no sharp cut-off; inactive means mostly below about 14%; further: read at 38.3 µM for the half of the compounds with a filed dose; 0% is about no effect
NS1 function inh – influenza NS1 inhibition; Potency, µM (titrated, usually from 46.1 µM), inactives show at the highest dose activity, positive = more growth; 270,000 tested, 0.4% active; calls by dose curve; further: potency means the concentration at half of the fitted maximal effect; actives are rising curves; nearly all actives have a fitted effect of over 50% in size
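S. cerevisiae expressing influenza A NS1, grown in glucose, washed, then diluted 1:100 into pH 6.0 -URA galactose medium with 23 nl compound. Growth recovery read as OD600; NS1-free strain serves as control.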
* = called active by the depositor; u = inconclusive; x = no result given; [ ] = remark or other dose. Unless noted, the call rests on the fitted dose curve; in most records, active means well fitted curve in the direction sought with a large enough effect; inconclusive means small, poorly fitted or top-dose-only effect, or another doubt; inactive means no such curve, though single readings can be large; an effect the other way counts as inactive or inconclusive.

SMILES	Pf growth 96h	Pf growth 48h	Shiga toxin inh	Giardia FBPA inh	CHX counter	NS1 function inh
O=C1NCC(O)=C1C=Nc1ccccc1O	u	10.4µM*	-1.5	5.0%	-1.8	-34.1%
O=C(CCCc1ccccc1)N=C1SC2CS(=O)(=O)CC2N1c1ccccc1 (configuration not stated)	4.0%	28.5%	-6.2	x	-2.3	8.5%
COc1cc(CNCc2ccc(Br)cc2)cc(OC)c1	-5.4%	x	-2.7	u	-0.5	1.3%
Cc1ccc(CCNC(=O)C2CC(c3ccccc3[N+](=O)[O-])=NO2)cc1 (configuration not stated)	u	36.1%	14.2	-2.6%	9.2	-3.5%
CCOC(=O)c1cc(CC)sc1NC(=O)c1cc(OCC)c(OCC)c(OCC)c1	5.86µM*	8.28µM*	1.4	x	0.9	28.5%
COCCn1c(C)cc(C(=O)COC(=O)c2cc3c(s2)CCC3)c1C	30.3%[5.75 µM]	27.3%	94.8*	5.5%	30.3*	1.5%
O=C(CSc1ccc(F)cc1)NC1CCCCC1	15.0%	85.9%	70.6*	-0.2%	35.6*	-0.6%
CC(C)NCC[C@@H](O)c1cc2ccccc2o1	x	x	x	x	x	-1.4%
O=c1cc(N2CCN(Cc3ccccc3)CC2)[nH]c(=O)n1Cc1ccc(F)cc1	3.7µM*	6.9%	-8.9	-2.0%	-4.0	1.2%
O=C(CCN1C(=O)c2ccccc2S1(=O)=O)Nc1ccc(C(=O)O)cc1	10.4µM*	35.8%	-3.2	20.2%	0.9	3.3%
CCC(=O)Nc1nc(-c2ccccc2)nc(SC)c1C(C)=O	u	4.8%	4.1	2.7%	-5.5	x
CSc1ncccc1C(=O)OCC(=O)c1ccccc1	41.3%	-14.9%	10.7	-0.3%	14.1	-1.0%
COCc1ccc(O)c2ncccc12	u	x	-8.4	12.1%	26.2*	-140.9%
CCc1ccc2nc(SCC(=O)Nc3ccccc3N3CCOCC3)c(C#N)cc2c1	-53.6%	9.28µM*	5.8	-4.0%	5.1	-41.6%
CCCOC(=O)Nc1ccc(C(N)=O)cc1	-2.6%	58.6%	19.2	6.2%	24.3*	-11.8%
N#Cc1ccc(NC(=O)Nc2ccc(Oc3ccc(NC(=O)Nc4ccc(C#N)cc4)cc3)cc2)cc1	u	1.65µM*	27.5	-7.9%	6.1	17.6%
Cc1ccccc1NCc1ccc(O)c2ncccc12	-12.6%	u	-2.5	-5.4%	-2.5	14.1%
CCN(CC)c1ccc2nc3c4ccccc4c(=O)cc-3oc2c1	-1.0%	25.1%	64.9*	-18.4%	52.1*	1.2%
Cc1ccc(NC(=O)c2cc(=O)c3ccccc3o2)cc1S(=O)(=O)N1CCOCC1	4.65µM*	8.28µM*	-3.4	-14.8%	-3.4	-9.5%
COc1cccc(NC(=O)N2CCCC2)c1	19.8%	77.5%	54.4*	-4.1%	27.3	-1.9%
N#Cc1ccc(OS(=O)(=O)c2ccc(-c3ccon3)s2)cc1	u	32.7%	2.9	x	-2.2	-14.3%
CC(=O)N[C@H](C(=O)N[C@@H](C)C(=O)N[C@H](C#N)CC(=O)O)C(C)C	-0.1%	5.3%	x	x	x	x
CCOc1ccc(NC(=O)c2cc3cc4ccc(OC)cc4nc3o2)cc1	5.22µM*	x	-3.3	-4.3%	-4.9	3.9%
CCNC(=S)Nc1ccc(N2CCCCC2)cc1	-17.7%	84.8%	34.0	-8.2%	24.9*	x
Cc1cccc(NC(=O)CSc2cccc3cccnc23)c1	u	-22.0%	31.1	8.3%	13.7*	-43.5%
SMILES	Pf growth 96h	Pf growth 48h	Shiga toxin inh	Giardia FBPA inh	CHX counter	NS1 function inh
COCCn1c(C)cc(C(=O)COC(=O)c2ccc([N+](=O)[O-])o2)c1C	2.0%	34.1%	122.7*	-28.1%	45.9*	x
Cc1ccc2nc(C)cc(C(=O)N/N=C/c3ccncc3)c2c1	-19.2%	4.1%	-9.8	7.5%	-2.6	4.1%
O=C(NCC1CCCN(C(=O)Cc2ccccc2Cl)C1)c1ccc(F)cc1 (configuration not stated)	u	u	11.9	x	11.1	4.6%
O=C1CC(c2ccco2)CC2=C1C(c1ccccc1)n1nc(C(F)(F)F)nc1N2 (configuration not stated)	x	9.28µM*	7.5	-2.0%	3.7	8.3%
Cc1cc(C)c2nc(/N=C(\N)NC(=O)Nc3ccccc3)nc(C)c2c1	13.1µM*	1.85µM*	-5.3	-0.6%	6.4	u
CCCCCCCCCCCC[n+]1ccc2ccccc2c1	3.01µM*	0.301µM*	x	x	x	x
CNc1nc(-c2ccc3c(c2)CCN3C(=O)c2cccc(F)c2)cs1	-37.9%	-3.9%	59.4*	-10.6%	43.9*	-32.4%
CC(C)(C)c1ccc(C(=O)Nc2cccc3ncccc23)cc1	u	u	-4.9	-1.8%	14.7	0.6%
COc1ccc(S(=O)(=O)N2CCCCCC2)cc1N	-0.9%	21.3%	-1.6	8.3%	-1.2	8.8%
C=CCCn1c(Cl)c(C#N)sc1=O	x	x	-1.8	-5.6%	-2.0	x
COc1ccc(CNC(=S)Nc2ccccc2-c2ccccc2)cc1	8.28µM*	u	-4.3	-7.7%	1.2	x
O=C(Nc1ccc(Cl)cc1Cl)c1cccc(N2C(=O)C=CC2=O)c1	48.8%	3.6%	-2.8	x	2.7	-73.5%
CC(C)(C)c1ccc(-c2nc(SCC(=O)Nc3ccc(Cl)cc3)[nH]c(=O)c2C#N)cc1	x	x	32.3	x	1.7	x
CCCN(CC(=O)Nc1ccccc1C)C(=O)Cc1c(C)nc2ccccc2c1C	u	10.4µM*	x	x	x	x
CCOc1ccc(CCNC(=O)COC(=O)COc2ccc(C(=O)CC)cc2)cc1OCC	5.3%	u	x	x	x	x
Cc1ccc(NC(=O)C2CCN(S(=O)(=O)c3ccc4c(c3)NC(=O)C(C)S4)CC2)c(C)c1 (configuration not stated)	u	u	10.7	x	-0.5	-8.9%
O=C(c1ccc(COc2ccccc2Cl)o1)N1CCN(c2ccccc2)CC1	u	x	-12.8	0.6%	-3.0	-84.5%

Bioassay records from PubChem.
